Measured values published in ChEMBL document CHEMBL3988442, “University of Dundee, Small-Polar-MMV Screening Library” (2021).

Each compound was assayed against AMP-activated protein kinase, AMPK (Homo sapiens) (UniProt P54646+O43741+P54619+Q9UGJ0+Q9Y478+Q13131+Q9UGI9) (assay: AMP-dependent Kinase enzyme assay. An in vitro enzyme assay that detects ADP turnover that is directly proportional to AMPK activity. This uses naive AMPK that is activated during the assay with MK-8722). Conditions: 30 µM.
Type: functional
Parameters: scale not given: direction of the effect not stated beside the values

Point of comparison: `CSc1nccc(N2CCC(NCc3nc(C)cc(C)n3)CC2)n1`, Percent Effect 7.66%. Against it:
- COC(=O)C(NC(=O)c1ccc(C)cc1C)c1cccnc1 (stereo unspecified) — lower, 2.32%
- O=C(c1cnc2ccccn12)N1CCCC(c2ccn[nH]2)C1 (stereo unspecified) — lower, 7.56%
- c1cnc(N2CCC(OCC3CCCCO3)CC2)nc1 (stereo unspecified) — lower, 2.8%
- COc1ccc(CN(Cc2ccsc2)CC2CCCO2)cn1 (stereo unspecified) — lower, 5.75%
- CN(Cc1nc(C(C)(C)C)no1)C1CCS(=O)(=O)C1 (stereo unspecified) — lower, 2.12%
- CCCS(=O)(=O)N1CCC(c2ccc(OC)cc2)CC1 — lower, 2.67%
- NC(=O)CCn1ccc(NCc2cc(F)ccc2Br)n1 — lower, -0.0146%
- CSCCC(NC(=O)c1ccccc1)C(=O)N(C)Cc1ccsc1 (stereo unspecified) — lower, -4.15%
- Cc1noc(C)c1CCCNC(=O)Nc1ccc2c(c1)COC2 — higher, 16.7%
- CN(Cc1nc(C2CC2)no1)C1CCS(=O)(=O)C1 (stereo unspecified) — lower, 2.02%
- CSc1ccc(NC(=O)Cn2cc(N)cn2)cc1 — lower, -79.3%
- NC(=O)c1ccnc(N2CCCC(CO)(Cc3ccccc3)C2)c1 (stereo unspecified) — higher, 11.6%
- COc1cccc(CN(C)C(C)C(=O)Nc2nc(C)c(C)s2)c1 (stereo unspecified) — lower, 5.13%
- CS(=O)(=O)c1ccc(Cl)c(NC(=O)NCCC2=CCCCC2)c1 — lower, 3.49%
- CCCN1CCC(CC(=O)NCCc2nc(C)cc(C)n2)CC1 — lower, 6.07%
- CSCCC(NC(=O)C1CC1)C(=O)N(C)Cc1ccsc1 (stereo unspecified) — lower, -0.745%
- CCc1c(C)nn2c(O)cc(C3CCN(C(=O)c4ccccn4)C3)nc12 (stereo unspecified) — lower, 4.34%
- CN(CC(O)C(F)(F)F)C(=O)Nc1cccc(C(F)F)c1 (stereo unspecified) — lower, -0.316%
- CCn1cnnc1CNC(=O)N1CCOC(c2ccc(Cl)cc2)C1 (stereo unspecified) — lower, -4.37%
- O=C(Cc1ccccc1Cl)Nc1cc(N2CCCC2)ncn1 — lower, 0.395%
